# Measurements: PubChem BioAssay AID624405 (Broad Institute, 2012)
# Out of some 1,900 compounds screened, about 250 (13%) were called active. Not shown: some 4% with an inconclusive outcome.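 Rule for the calls: active = fitted curve reaches 40% rescue activity at or below the top valid dose, in every test run; inconclusive = test runs disagree, some active and some inactive; inactive = every run misses the threshold or moves the wrong way.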 A selection follows. Results with a measured potency or affinity are listed apart.
# Assay: suppressors of statin myotoxicity in myotubes, dose response, cell-based, C2C12 myotubes, ATP luminescence, cherry pick (AID 624405);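 note: myotubes are challenged with simvastatin at 10 µM to lower ATP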
# Conditions: C2C12 myotubes + simvastatin, 48 h, scaled: DMSO wells 0, geranylgeraniol wells 100; series mostly up to 19.5 µM
row,Compound,outcome
1,Clc1ccc(Cn2ncc3c(N4CCOCC4)ncnc32)cc1,inactive
2,Cc1ccc(Cn2ncc3c(N4CCCC4)ncnc32)cc1,inactive
3,CC(C)CNc1ncnc2c1cnn2Cc1ccc(Cl)cc1,inactive
4,Cc1ccc(Cn2ncc3c(NCCCN(C)C)ncnc32)cc1,inactive
5,CCC(C)Nc1ncnc2c1cnn2Cc1ccc(Cl)cc1 (configuration not stated),inactive
6,CCN(CC)c1ncnc2c1cnn2Cc1ccc(Cl)cc1,inactive
7,COc1ccccc1N1CCN(C(=O)c2cc(-c3ccc(F)cc3)[nH]c2C)CC1,inactive
8,COc1cc(C)c(S(=O)(=O)n2ccc(C)n2)cc1C,inactive
9,C[C@@H]1CN([C@@H](C)CO)C(=O)c2cc(C3=CCCCC3)cnc2O[C@H]1CN(C)Cc1ccccc1F,inactive
10,CC(=O)Nc1sc2c(c1C#N)CCC(C)C2 (configuration not stated),inactive
11,Cc1noc(C)c1NC(=O)Nc1ccc2c(c1)CC(=O)N([C@H](C)CO)C[C@H](C)[C@@H](CN(C)Cc1ccc(Oc3ccccc3)cc1)O2,inactive
12,C[C@H]1CCCCO[C@H](CN(C)S(=O)(=O)c2cccs2)[C@@H](C)CN([C@@H](C)CO)C(=O)c2cc(NC(=O)Nc3ccc(F)cc3)ccc2O1,inactive
13,C[C@H](CO)N1C[C@H](C)[C@H](CN(C)Cc2ccc(Oc3ccccc3)cc2)Oc2ccc(NC(=O)Nc3ccc(C(F)(F)F)cc3)cc2CC1=O,inactive
14,C[C@H](CO)N1C[C@H](C)[C@@H](CN(C)Cc2ccc(-c3ccccc3)cc2)Oc2ccc(NC(=O)c3ccncc3)cc2CC1=O,inactive
15,Cc1c(Cl)cccc1NC(=O)CNC(=O)Cc1n[nH]c(=O)c2ccccc12,inactive
16,C[C@@H]1CCCCO[C@@H](CN(C)C(=O)Nc2cccc3ccccc23)[C@H](C)CN([C@H](C)CO)C(=O)c2cc(NS(=O)(=O)c3ccc(Cl)cc3)ccc2O1,inactive
17,N#Cc1nc(COc2ccccc2)oc1N1CCOCC1,inactive
18,O=C(Nc1ccc(S(=O)(=O)N2CCCCCC2)cc1)c1ccco1,inactive
19,N#Cc1nc(-c2ccco2)oc1NCCCn1ccnc1,inactive
20,CCCOc1cc(C)c(Cl)cc1S(=O)(=O)N(CC)CC,inactive
21,Cc1ccc(S(=O)(=O)Nc2ccc3c(c2)C(=O)N([C@@H](C)CO)C[C@@H](C)[C@H](CN(C)Cc2ccc(Cl)c(Cl)c2)O3)cc1,inactive
22,C[C@@H]1CCCCO[C@H](CN(C)C(=O)Nc2ccc(F)cc2)[C@H](C)CN([C@@H](C)CO)C(=O)c2cc(NC(=O)Cc3ccccc3)ccc2O1,inactive
23,CC(C)c1ccc(CNc2nc3nc4c(c(=O)n3[nH]2)CCC4)cc1,inactive
24,Cc1ccc(S(=O)(=O)Nc2ccc3c(c2)CC(=O)N([C@@H](C)CO)C[C@H](C)[C@@H](CN(C)S(=O)(=O)c2cccs2)O3)cc1,inactive
25,CN(CC(=O)NCc1ccco1)CC(=O)Nc1ccc(F)c(F)c1F,inactive
26,COc1cc(NC(=O)COC(=O)c2cc(S(=O)(=O)N3CCOCC3)ccc2F)cc(OC)c1,inactive

row,Compound,outcome
1,COc1cc2c(C(=O)NCCCN3CCN(c4cccc(Cl)c4)CC3)cn(C)c(=O)c2cc1OC,inactive
2,COc1ccc(S(=O)(=O)Nc2ccc3c(c2)C(=O)N([C@@H](C)CO)C[C@@H](C)[C@H](CN(C)C(=O)Nc2cccc4ccccc24)OCCCC[C@@H](C)O3)cc1,inactive
3,Cc1csc(SCC(=O)Nc2cccc(S(=O)(=O)N3CCCC3)c2)n1,inactive
4,COc1cccc(NC(=O)CSc2nc(C)cs2)c1,inactive
5,COc1ccc(S(=O)(=O)Nc2cccc3c2O[C@H](CN(C)C(=O)Nc2ccc(C(F)(F)F)cc2)[C@H](C)CN([C@H](C)CO)C3=O)cc1,inactive
6,C[C@H](CO)N1C[C@H](C)[C@H](CN(C)Cc2ccc(Oc3ccccc3)cc2)Oc2ccc(NC(=O)Nc3ccc(F)cc3)cc2CC1=O,inactive
7,C[C@@H]1CN([C@@H](C)CO)C(=O)c2cc(C#Cc3ccccc3F)cnc2O[C@H]1CN(C)S(=O)(=O)c1ccccc1F,inactive
8,CCN(CC)CC(=O)n1c2c(c3ccccc31)CCCC2,inactive
9,Clc1ccc(Cn2ncc3c(NCc4ccccc4)ncnc32)cc1,inactive
10,O=C(Nc1ccc(S(=O)(=O)N2CCC(C(=O)NC3CCCCC3)CC2)cc1)c1ccco1,inactive
11,Nc1ccc2c(S(=O)(=O)O)cccc2c1S(=O)(=O)O,inactive
12,O=C(Cn1nnc(-c2ccncc2)n1)N(C1CCCCC1)C1CCCCC1,inactive
13,COCCn1nnnc1CN(CCc1ccc(OC)c(OC)c1)Cc1cc2ccc(C)cc2[nH]c1=O,inactive
14,COc1ccc(NC(=O)Nc2ccc3c(c2)CC(=O)N([C@@H](C)CO)C[C@@H](C)[C@H](CN(C)C(=O)Nc2cccc4ccccc24)O3)cc1,inactive
15,O=C(CCC1COc2ccccc2O1)Nc1ccccn1 (configuration not stated),inactive
16,C[C@@H]1CCCCO[C@@H](CN(C)S(=O)(=O)c2ccc(Cl)cc2)[C@@H](C)CN([C@@H](C)CO)C(=O)c2cc(NS(C)(=O)=O)ccc2O1,inactive
17,C[C@@H]1CCCCO[C@@H](CN(C)S(=O)(=O)c2ccc(Cl)cc2)[C@@H](C)CN([C@H](C)CO)C(=O)c2cc(NS(C)(=O)=O)ccc2O1,inactive
18,CCC(=O)c1ccc(OCC(=O)O)cc1,inactive
19,COc1cc(OC)cc(-c2nc3nc(C)c(CCC(=O)O)c(C)n3n2)c1,inactive
20,O=C(CSc1nnc2ccccn12)NNC(=O)c1cccc(Cl)c1,inactive
21,COC(=O)c1ccc(CSc2nc3c(cnn3-c3ccc(C)c(C)c3)c(=O)[nH]2)o1,inactive
22,COc1ccc(S(=O)(=O)Nc2ccc3c(c2)C(=O)N([C@H](C)CO)C[C@H](C)[C@@H](CN(C)S(=O)(=O)c2ccc(F)cc2)OCCCC[C@H](C)O3)cc1,inactive
23,COc1ccc(CC(=O)Nc2cc(C)on2)cc1,inactive
24,C[C@@H]1CCCCO[C@H](CN(C)C(=O)Cc2ccccc2)[C@@H](C)CN([C@@H](C)CO)C(=O)c2cc(NS(=O)(=O)c3cn(C)cn3)ccc2O1,inactive
25,O=S(=O)(c1ccccc1C(F)(F)F)N1CCN(S(=O)(=O)c2ccccc2C(F)(F)F)CC1,inactive
26,CN1C(=O)c2cc(NC(=O)c3cnccn3)ccc2OC[C@H]2O[C@H](CC(=O)NCC3CCCCC3)CC[C@H]21,inactive
